Measured values taken from PubChem BioAssay (EPA / NIEHS).
Results filed as inconclusive are left out. The source made the active and inactive calls. How the source made its calls: active means hit-call score of the fitted dose curve at least 0.9, where 1 is the maximum; inconclusive means response in the unintended direction; inactive means score below 0.9.

The compounds below were run against AR (gene 367) (UniProt P10275) (assay: ACEA_AR_agonist_80hr: ACEA Biosciences xCELLigence Real-Time Cell Analysis on Androgen Receptor Agonism for Proliferation (AID 2283783);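 further: hits increase impedance growth signal above DMSO baseline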).
Sequence of AR (gene 367) (P10275 whole entry, looked up): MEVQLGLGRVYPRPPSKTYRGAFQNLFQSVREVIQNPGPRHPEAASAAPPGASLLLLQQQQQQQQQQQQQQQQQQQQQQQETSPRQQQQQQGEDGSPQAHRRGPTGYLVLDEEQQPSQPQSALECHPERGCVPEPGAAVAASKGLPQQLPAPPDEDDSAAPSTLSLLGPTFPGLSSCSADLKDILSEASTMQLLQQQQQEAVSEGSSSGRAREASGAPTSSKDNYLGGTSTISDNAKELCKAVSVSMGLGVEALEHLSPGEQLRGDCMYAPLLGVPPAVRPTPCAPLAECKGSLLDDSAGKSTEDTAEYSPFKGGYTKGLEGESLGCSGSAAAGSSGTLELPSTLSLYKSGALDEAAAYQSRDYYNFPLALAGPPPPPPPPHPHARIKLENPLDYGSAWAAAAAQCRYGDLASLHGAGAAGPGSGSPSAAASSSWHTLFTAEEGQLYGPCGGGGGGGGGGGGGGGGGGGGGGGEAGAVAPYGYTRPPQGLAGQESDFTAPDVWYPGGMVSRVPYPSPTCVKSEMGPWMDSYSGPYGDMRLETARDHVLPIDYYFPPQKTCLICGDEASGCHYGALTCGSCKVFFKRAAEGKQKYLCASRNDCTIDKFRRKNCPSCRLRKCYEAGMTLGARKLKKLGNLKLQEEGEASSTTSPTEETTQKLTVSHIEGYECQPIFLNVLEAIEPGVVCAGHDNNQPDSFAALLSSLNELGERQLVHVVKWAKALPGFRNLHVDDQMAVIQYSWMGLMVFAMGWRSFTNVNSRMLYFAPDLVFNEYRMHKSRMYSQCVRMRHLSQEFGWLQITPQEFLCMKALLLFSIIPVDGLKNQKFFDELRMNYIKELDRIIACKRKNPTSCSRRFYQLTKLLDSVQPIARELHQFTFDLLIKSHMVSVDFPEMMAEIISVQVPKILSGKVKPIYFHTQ
Method in brief: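 Proliferation of 22Rv1 prostate cancer cells tracked by electrical impedance, endpoint taken at 80 hours after dosing. Eight-point 1:4 dilutions from 100 uM maximum final, duplicate; testosterone and MG132 as positive controls, assay media as negative.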

Structure (SMILES) | outcome
ClC1=C(Cl)C2(Cl)C3C(Cl)C(Cl)CC3C1(Cl)C2(Cl)Cl (stereo unspecified) | inactive
O=P(OCC(Br)CBr)(OCC(Br)CBr)OCC(Br)CBr (stereo unspecified) | inactive
CCCCCCCc1ccc(O)cc1 | inactive

The compounds below were run against AR (gene 367) (UniProt P10275) (assay: ACEA_AR_antagonist_80hr: ACEA Biosciences xCELLigence Real-Time Cell Analysis on Androgen Receptor Antagonism for Proliferation (AID 2283787);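 further: 22Rv1 human prostate cancer cells with growth followed by electrical impedance; hits lower the impedance growth signal relative to DMSO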).
Method in brief: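 22Rv1 cells in assay medium, growth tracked by electrical impedance; compounds eight-point 1:4 dilutions from 100 uM final, duplicate plates. Endpoint at 80 h; loss of signal versus DMSO.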

Structure (SMILES) | AC50 | outcome
ClC1=C(Cl)C2(Cl)C3C(Cl)C(Cl)CC3C1(Cl)C2(Cl)Cl (stereo unspecified) | 5.06 µM (active) | –
O=P(OCC(Br)CBr)(OCC(Br)CBr)OCC(Br)CBr (stereo unspecified) | – | inactive
CCCCCCCc1ccc(O)cc1 | 50 µM (active) | –
